Screening results (PubChem)
A selection: hits, their analogues and other compounds. The true share with any hit is near 9.4%.
ALDH1A1 block – blocks purified human ALDH1A1 activity; AID 1030; Purified ALDH1A1, NADH fluorescence, propionaldehyde substrate; Potency, µM (titrated, usually from 75.3 µM), for the others: at the highest dose activity, negative = inhibition, hits mostly inhibitors; 7.3% of 220,000 active; P00352; active = well fitted inhibition curve with a large enough effect, not every such curve was filed as active; inconclusive = small, poorly fitted or top-dose-only effect, or another doubt; inactive = no such curve, though single readings can be large or run the other way;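 note: potency is the fitted concentration of half-maximal effect; plate controls were no enzyme wells and a reference inhibitor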
Target sequence (P00352 whole entry, looked up): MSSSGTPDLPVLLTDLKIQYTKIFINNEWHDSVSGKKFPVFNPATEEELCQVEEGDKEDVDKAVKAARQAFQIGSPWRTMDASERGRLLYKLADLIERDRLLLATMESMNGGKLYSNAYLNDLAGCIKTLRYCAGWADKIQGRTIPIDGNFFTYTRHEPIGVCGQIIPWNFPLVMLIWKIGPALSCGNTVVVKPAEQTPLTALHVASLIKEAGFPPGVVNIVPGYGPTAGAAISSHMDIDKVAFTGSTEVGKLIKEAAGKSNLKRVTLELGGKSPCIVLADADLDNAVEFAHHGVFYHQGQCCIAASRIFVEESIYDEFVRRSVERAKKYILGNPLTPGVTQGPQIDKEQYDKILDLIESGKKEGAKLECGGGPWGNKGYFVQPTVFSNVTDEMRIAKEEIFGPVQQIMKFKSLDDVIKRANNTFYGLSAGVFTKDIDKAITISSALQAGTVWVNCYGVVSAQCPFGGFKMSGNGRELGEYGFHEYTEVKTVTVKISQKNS
HPGD block – inhibitors of human 15-hydroxyprostaglandin dehydrogenase (HPGD); purified HPGD, NADH fluorescence kinetic, PGE2 substrate; 4.3% of 150,000 active; P15428; Potency, µM, inactives show at the top dose activity change, negative = inhibition, most hits filed as inhibitors; active = well fitted inhibition curve with a large enough effect, not every such curve was filed as active; inconclusive = small, poorly fitted or top-dose-only effect, or another doubt; inactive = no such curve, though single readings can be large or run the other way; note: potency is the fitted concentration of half-maximal effect; % is set by controls: 0 for no effect and ±100 for the full control effect
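NADH formation kinetics: reaction with 30 uM PGE2 and 1 mM NAD+ (final), 20 nM enzyme, Tris-HCl pH 8 with Tween 20, after 15 min compound preincubation at room temperature. Fluorescence change, last versus first of five reads.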
IMPase Li inh – membrane-permeable IMPase blocker, potentiated with lithium; AID 1457; Potency, µM (titrated, usually from 59.4 µM), without a hit: at the highest dose activity, negative = IMPase inhibition, most hits filed as inhibitors; CHO-M1 cells, IP1 TR-FRET (IP-One), carbachol + lithium; 0.35% of 210,000 active;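 note: IP1 builds up when IMPase is blocked and the TR-FRET signal falls; potency is the fitted concentration of half-maximal effect; plate controls were basal vehicle for no effect and high inhibitor control for full effect; nearly all actives have a fitted effect of over 50% in size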
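IP1 accumulation measured by competitive TR-FRET in lysed CHO-M1 cells after 30 min compound exposure at 37C, with a small lithium addition to potentiate weak responses. Hill-equation AC50 from ratio and donor-channel data.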
HttQ103 aggreg – inhibitors of mutant huntingtin aggregate formation in PC12 cells | PC12 HttQ103-GFP aggregates, Acumen cytometry, 40 h | Potency, µM (series often up to 46.1 µM), inactives show at the top dose activity change, negative = inhibition, hits mostly inhibitors | 1.1% of 220,000 active | AID 1688; note: potency is the fitted concentration of half-maximal effect; % is set by controls: 0 for no effect and ±100 for the full control effect; nearly all actives have a fitted effect of over 60% in size
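Inducible Q103 Huntingtin exon 1–GFP PC12 line, 1500 cells/well in phenol red free DMEM with 5% equine and 5% calf serum. Tebufenozide 100 nM induced expression; compounds titrated; aggregates quantified by cytometry.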
IMPase cell inh – membrane-permeable compound that blocks inositol monophosphatase; P97697; CHO-M1 cells, IP1 accumulation, HTRF TR-FRET ratio; inhibition (IP1 accumulation), % at 46.1 µM; 120,000 tested, under 10 active; active = well fitted curve in the direction sought with a large enough effect in the signal ratio, not every such curve was filed as active; inconclusive = small, poorly fitted or top-dose-only effect, or a change in a side signal; inactive = no such curve, though single readings can be large or run the other way; the % refers to the signal ratio;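 note: cells stimulated with carbachol in lithium chloride buffer; plate controls were DMSO basal wells for no effect and reference inhibitor wells for full effect; higher means more IMPase inhibition seen as more IP1 and lower FRET ratio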
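Carbachol-driven Gq signalling in CHO-M1 cells (2000/well) generates IP1. Compounds that block IMPase raise IP1 and so reduce the FRET signal from Eu-anti-IP1 and d2-IP1 after a 10 min room-temperature lysis.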
HTT cytoprotect – Huntington cell model cytoprotection by ATP luminescence; PC12 HTT-Q103 induced, cytoprotection, ATP luminescence, 40 h; Potency, µM (titrated, usually from 56.4 µM), for inactives: cytoprotection (ATP increase), most hits filed as activators; 0.14% of 230,000 active; note: potency is the fitted concentration of half-maximal effect; % of control where 0% means no effect; nearly all actives have a fitted effect of over 45% in size
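Compounds were screened for protection of PC12 cells against cell death after tebufenozide induction (100 nM final) of mutant Huntingtin exon 1 (Q103) fused to GFP.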
Numbers without * were called inactive; ? = inconclusive; nt = not tested or not shown; [ ] = dose if it differs, or a comment. Unless noted, calls come from the whole dose curve; as a rule, active = well fitted curve in the direction sought with a large enough effect; inconclusive = small, poorly fitted or top-dose-only effect, or another doubt; inactive = no such curve, though single readings can be large; an effect the other way counts as inactive or inconclusive.

SMILES	ALDH1A1 block	HPGD block	IMPase Li inh	HttQ103 aggreg	IMPase cell inh	HTT cytoprotect
CSc1ccccc1NC(=O)c1ccc([N+](=O)[O-])cc1	14µM*	nt	11%	0%	nt	nt
CCOC(=O)C1=C(NC#N)OC(C)=C(C)C1c1ccc(O)cc1 (stereo not drawn)	22µM*	-29%	10%	3%	0	5%[0.074 µM]
COc1ccc(C2C(C#N)=C(SCC(=O)Nc3ccc(C)cc3)NC3=C2C(=O)CC(C)(C)C3)cc1 (stereo not drawn)	?	?	-11%[38.3 µM]	11µM*	-1	-43%
COc1ccc(Nc2nnc(-c3ccc(C)c(S(=O)(=O)N4CCOCC4)c3)c3ccccc23)cc1	nt	nt	nt	nt	-2	nt
Cc1ccc(NC(=O)COC(=O)Cn2cnc3ccccc32)cc1S(=O)(=O)N(C)C	14µM*	-2%	-2%	1%	nt	4%[10 µM]
CC[C@@H](c1ccccc1)n1c(=O)n2n(c1=O)[C@H]1[C@H](O)[C@H]3O[C@@H]3/C(=N/OC[C@@H](O)COCc3ccco3)[C@@H]1CC2	?	nt	nt	nt	nt	-8%[10 µM]
Cc1ccc(/C=C/C(=O)NCc2cccs2)cc1	?	14µM*	3%	8%	nt	-30%[10 µM]
C[n+]1cn(CC(O)COCc2ccccc2)c2ccccc21 (stereo not drawn)	10%	-8%	14%[38.3 µM]	2%	6	0%
Cn1c(SCC(=O)N2CCN(c3ccccc3)CC2)nnc1-c1ccco1	13µM*	3%	9%[38.3 µM]	17%	8	-3%
CCOC(=O)c1c(-c2ccccc2)oc2ccc(NS(=O)(=O)c3cc(C)c(C)cc3C)cc12	nt	nt	nt	nt	-8	nt
CCCN1C(=O)S/C(=C/c2ccc(N3CCOCC3)o2)C1=O	nt	nt	nt	7%[9.22 µM]	nt	1%[10 µM]
C[C@H](NS(=O)(=O)c1ccccc1)C(=O)OCC(=O)NC(=O)Nc1ccc2c(c1)OCCO2	14µM*	-13%	12%	-1%	nt	36%[0.074 µM]
O=c1c2c3c(sc2ncn1/N=C/c1ccco1)CCCC3	?	-4%	25%[38.3 µM]	-23%	2	-7%
O=C(c1ccccc1)c1nc2ccccc2n(CCCn2c(=O)c(C(=O)c3ccccc3)nc3ccccc32)c1=O	11µM*	-2%	-23%[38.3 µM]	?	2	-12%
COc1ccc(C(=O)CSc2nc(C(C)(C)C)nc3ccccc23)cc1	14µM*	nt	11%	8%[9.22 µM]	nt	13%[10 µM]
COc1ccc2[nH]cc(CCNc3nc(-c4c(C)noc4C)nc4ccccc34)c2c1	?	nt	13%	nt	nt	-189%
Cc1ccccc1C(=O)Nc1cccc(-c2ccc3nncn3n2)c1	14µM*	nt	2%	3%	nt	-43%
Cc1cc(C)c(C(=O)/C=C/c2cccs2)c(=O)[nH]1	-1%	nt	-2%	-18%	nt	7%
CCC1NC(=O)C(NC(=O)c2ncccc2O)C(C)OC(=O)C(c2ccccc2)NC(=O)C2CC(=O)CCN2C(=O)C(Cc2ccccc2)N(C)C(=O)C2CCCN2C1=O (stereo not drawn)	nt	nt	nt	9%	nt	11%
CC(C)c1ccc(NC(=O)C(c2ccccc2)N(C)C(=O)c2cnccn2)cc1 (stereo not drawn)	10µM*	nt	1%	5%	nt	-56%
O=c1cc(-c2ccncc2)oc2ccccc12	-1%	-14%	-13%[38.3 µM]	-32%	5	-1%
Cc1ccsc1C1C2=C(CCCC2=O)Nc2ncnn21 (stereo not drawn)	?	-23%	16%[38.3 µM]	13%	1	3%[0.074 µM]
CCOc1ccc(C(=O)Cc2ccc3oc(C(=O)O)cc3c2)c(O)c1	?	7.9µM*	1%	17%	5	-14%[10 µM]
O=C(O)c1ccccc1-c1ccc(C(F)(F)F)cc1	nt	nt	nt	17%	nt	?
O=C(NCCc1ccccc1)/C(=C/c1ccco1)c1ccccc1	22µM*	-25%	6%	-10%	nt	-9%[10 µM]
CCOc1ccccc1N(CC(=O)NCCSc1ccccc1)S(=O)(=O)c1ccccc1	nt	nt	nt	nt	5	nt
COc1ccc(OC)c(C2CC(=O)N3CN(c4ccc(C)c(Cl)c4)CSC3=C2C#N)c1 (stereo not drawn)	7.9µM*	?	12%[38.3 µM]	-10%	-11	-7%
COc1cccc(Cn2nnc(C(=O)Nc3cc(C)ccc3OC)c2N)c1	?	?	25µM*	8%	10	-4%
